The record followed here is the supplement of paper PMC8728848.

What all share (assay): glycan array binding signal (z-score within array); higher = stronger binding
Holding throughout (conditions): glycan notation: IUPAC condensed, linker removed

Assay [1] deals with Fuc(a1-2)Gal(b1-3)GalNAc(a1-3)[Fuc(a1-2)]Gal(b1-4)Glc. The essentials: (§1)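 Glycan array binding is given as a within-array Z-score, which can be read as non-binding when negative. The arrays, 3228 of them, came from the Consortium for Functional Glycomics database and were retained only where the protein sequence was available. Z-scores were averaged across arrays of the same protein sequence at different concentrations or buffers and across linkers.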

The target in assay [2] is Fuc(a1-2)Gal(b1-3)[Fuc(a1-4)]GlcNAc(b1-2)Man(a1-3)[Fuc(a1-2)Gal(b1-3)[Fuc(a1-4)]GlcNAc(b1-2)Man(a1-6)]Man(b1-4)GlcNAc(b1-4)[Fuc(a1-6)]GlcNAc(b1-4)[Fuc(a1-6)]GlcNAc. The essentials: as §1
The next assay deals with Fuc(a1-2)Gal(b1-4)Glc6S. The essentials: as §1
The target in assay [3] is Fuc(a1-2)Gal(b1-4)GlcNAc(b1-3)GalNAc. In a few lines:
as §1

Assay [4] deals with Fuc(a1-2)Gal(b1-4)[Fuc(a1-3)]GlcNAc(b1-3)Gal(b1-4)[Fuc(a1-3)]GlcNAc. In a few lines: as §1
The target of assay [5] is Fuc(a1-2)[Gal(a1-3)]Gal(b1-3)GlcNAc(b1-3)GalNAc. In a few lines: as §1
For assay [6], the target named is Fuc(a1-2)[GalNAc(a1-3)]Gal(b1-4)GlcNAc(b1-2)Man(a1-3)[Fuc(a1-2)[GalNAc(a1-3)]Gal(b1-4)GlcNAc(b1-2)Man(a1-6)]Man(b1-4)GlcNAc(b1-4)GlcNAc. In a few lines:
as §1

In assay [7] the target is Fuc(a1-3)[Gal(b1-4)]GlcNAc(b1-6)[Gal(b1-3)GlcNAc(b1-3)]Gal(b1-4)Glc. The essentials: as §1
A further assay deals with Fuc(a1-4)GlcNAc. In a few lines:
as §1

A further assay deals with Gal(a1-3)Gal(b1-3)GlcNAc. In a few lines:
as §1

Assay [8] has as its target Gal(a1-4)Gal(b1-4)GlcNAc(b1-2)Man(a1-3)[Gal(a1-4)Gal(b1-4)GlcNAc(b1-2)Man(a1-6)]Man(b1-4)GlcNAc(b1-4)GlcNAc. In a few lines: as §1
Assay [9] has as its target Gal(b1-3)GalNAc(a1-3)[Fuc(a1-2)]Gal(b1-4)Glc. The essentials: as §1
Another assay has as its target Gal(b1-3)GlcNAc(b1-2)Man. In a few lines: as §1
The target of assay [10] is Gal(b1-3)[GlcNAc(b1-6)]GalNAc. In a few lines: as §1
In assay [11] the target is Gal(b1-3)[Neu5Ac(a2-6)]GlcNAc(b1-4)Gal(b1-4)Glc. The essentials:
as §1

Assay [12] concerns the target Gal(b1-4)GalNAc(b1-3)[Fuc(a1-2)]Gal(b1-4)GlcNAc. The essentials: as §1
A further assay concerns the target Gal(b1-4)GlcNAc(b1-2)Man. In a few lines:
as §1

For assay [13], the target named is Gal(b1-4)GlcNAc(b1-2)Man(a1-6)Man(b1-4)GlcNAc(b1-4)GlcNAc. The essentials: as §1
The target of assay [14] is Gal(b1-4)GlcNAc(b1-2)[Gal(b1-4)GlcNAc(b1-6)]Man(a1-6)[GlcNAc(b1-4)][Gal(b1-4)GlcNAc(b1-2)Man(a1-3)]Man(b1-4)GlcNAc(b1-4)GlcNAc. In a few lines: as §1
The target of assay [15] is Gal(b1-4)GlcNAc(b1-3)Gal(b1-4)Glc. In a few lines:
as §1

Assay [16] deals with Gal(b1-4)GlcNAc(b1-3)Gal(b1-4)GlcNAc. In a few lines: as §1
Assay [17] deals with Gal(b1-4)GlcNAc(b1-3)Gal(b1-4)GlcNAc(b1-3)Gal(b1-4)GlcNAc. The essentials:
as §1

For assay [18], the target named is Gal(b1-4)GlcNAc(b1-3)Gal(b1-4)GlcNAc(b1-3)Gal(b1-4)GlcNAc(b1-2)Man(a1-3)[Gal(b1-4)GlcNAc(b1-3)Gal(b1-4)GlcNAc(b1-3)Gal(b1-4)GlcNAc(b1-2)Man(a1-6)]Man(b1-4)GlcNAc(b1-4)GlcNAc. The essentials: as §1
Assay [19] has as its target Gal(b1-4)GlcNAc(b1-3)Gal(b1-4)GlcNAc(b1-3)Gal(b1-4)GlcNAc(b1-2)Man(a1-3)[Gal(b1-4)GlcNAc(b1-3)Gal(b1-4)GlcNAc(b1-3)Gal(b1-4)GlcNAc(b1-2)Man(a1-6)]Man(b1-4)GlcNAc(b1-4)[Fuc(a1-6)]GlcNAc. In a few lines: as §1

Only a selection was taken, and the strongest signals are over-represented in it overall.

B1: B1567 (Bifidobacterium sp) (protein)
chain: MKFTTAKKAVALTGAVAMLVSVAACGSDSGKSSQPAQDSDVKEITVWAWEPSLTQVAKDFEKETGIKVDLKNVGTNTKEYTQLDNAIEAGSGAPDVAQVEYYAVPQYAIKGNLLDITDKTSGYKDFYTPGPWASVQFAGKVYGLPMDSGPMAFFYNKEVFDKAGVDAEQIKTWDQYYDAAKKIHALGDNYYITSDTGDAGFFDSMTWLAGAKPFQTSSDGSEVTVNLTEDKGVKTFTDFWQKLLDEGLLDTKTAGWSEDWFKGMVDGTIASLFTGAWMPANLANSAADGAGKWRVTQMPTADGSTTNSENGGSSLAVLASTKKADAAYQFIEYANHGAGVATRVAGGAFPADKASLEKDSFKNATTVKNADGQDVDYFGGQKYNEVLAQAAENVSSGYQFLPFEVKARTIFGDYFGKSYTGDQKLSDGVAAWQKALQDYGKDQGFTVK
On to B1, for which the “glycan array binding signal (z-score)” value is -0.161 in assay [1]; -0.08 in [2]; -0.184 with Fuc(a1-2)Gal(b1-4)Glc6S; -0.127 in assay [3]; -0.104 in assay [4]; -0.097 in assay [5]. The “glycan array binding signal (z-score)” value in assay [6] was 0.019; in assay [7], -0.15; with Fuc(a1-4)GlcNAc, -0.077; with Gal(a1-3)Gal(b1-3)GlcNAc, -0.129; in assay [8], 0.067; in [9] it was -0.013. The “glycan array binding signal (z-score)” value in the assay with Gal(b1-3)GlcNAc(b1-2)Man is 0.008; in assay [10], -0.138; in assay [11], -0.133; in [12], -0.08; with Gal(b1-4)GlcNAc(b1-2)Man, -0.12; in assay [13], -0.101. Further, the “glycan array binding signal (z-score)” value is -0.145 in assay [14]; 14.9 in assay [15]; 0.588 in assay [16]; 1.4 in assay [17]; 0.282 in [18]; 0.333 in [19].
